Results with a measured potency or affinity are listed apart. Calls of active or inactive are those of the source.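 Rule for the calls: active = cell killing, meaning signal decrease, with fitted half-maximal dose at or below ten times the top valid tested dose; inconclusive = poor fit, or flat curve with 30 to 70% signal loss; inactive = the rest.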
Assay: ATP-based viability loss in HeLa cells – cell-based, CellTiter-Glo luminescence, cherry-pick samples, cytotoxicity control for MITF activator project, dose response (AID 540259)

SMILES | outcome
COC(=O)c1cn(CC(=O)NCc2cccs2)c2ccccc12 | inactive
Clc1ccc(-c2cnnc(-c3ccccn3)n2)cc1 | inactive
CCN(CC)CC(=O)Nc1scc2c1c(=O)oc1ccccc12 | inactive
Cc1cccc(-c2nc(C#N)c(NC3CCCCC3)o2)c1 | inactive
COc1ccc(-c2noc(-c3cccc(OC)c3OC)n2)cc1OC | inactive
CC(C)(C)c1ccc(C(=O)Nc2ccc(F)cc2)s1 | inactive
COc1ccc(C2Nc3ccccc3C(=O)N2c2ccc(C)cc2)cc1Cn1nnc2ccccc21 (stereo unspecified) | inactive
COc1cccc(CNc2nc3ccccc3n2C)c1O | inactive
CCC(C)c1ccc(NC(=O)Nc2cccnc2)cc1 (stereo unspecified) | inactive
Fc1cc(Br)ccc1COc1ccc(-c2nnco2)cc1 | inactive
COc1ccc2cc(C(N)=O)c(=Nc3ccccc3)oc2c1 | inactive
O=C(Cc1ccccc1F)Nc1ccc(SC(F)F)cc1 | inactive
COc1ccccc1Nc1nc(C)cs1 | inactive
O=C(NCc1ccccn1)Nc1ccc(Br)cc1Cl | inactive
COC(=O)c1cc(-c2ccc(OC)cc2)n[nH]1 | inactive
Nc1nonc1-n1nnc(C(=O)N/N=C/c2ccc(OCc3ccccc3F)cc2)c1CN1CCCCC1 | inactive
Cc1nc2ccccn2c1C(=O)N/N=C/c1ccc2c(c1)OCO2 | inactive
CC(C)(C)C(=O)c1sc(Nc2ccccc2)nc1N | inactive

SMILES | outcome
O=C(CC1CCCC1)Nc1ccc(Br)cc1 | inactive
Nc1ccc(Oc2cc(N)cc(Oc3ccccc3)c2)cc1 | inactive
O=C(NCc1ccc2c(c1)OCO2)Nc1cccc(Cl)c1 | inactive
CC(=O)Nc1ccc2c(c1)ncn2-c1ccccc1 | inactive
O=C(N=C1N=C2C=CC=CN2Cc2ccccc21)c1ccc(S(=O)(=O)N2CCCC2)cc1 | inactive
Cc1cccc(NC(=O)c2onc3c2CCCC3)c1C | inactive
COc1ccc(Nc2nc(N)c3ccccc3n2)c(OC)c1 | inactive
CCN(CC)S(=O)(=O)c1cc(C(=O)Nc2cc(C)[nH]n2)ccc1Cl | inactive
COc1ccc(NC(=O)c2ccc3c(c2)OCO3)cc1Cl | inactive
O=C(OCc1csc(-c2ccccc2)n1)c1ccc(O)cc1 | inactive
COCc1ccc(-c2c(-c3ccc(OC)cc3)oc(=O)c3cc(OC)c(OC)cc23)cc1 | inactive
COc1ccc(/C=N/Nc2nccnc2Cl)c(OC)c1 | inactive
COc1ccc(/C=N/Nc2snc(SC)c2C#N)cc1OC | inactive
O=c1[nH]c(COc2ccccc2)nc2ccccc12 | inactive
Cc1cccc(NC(=O)c2sc3nc(N)c(C#N)cc3c2N)c1 | inactive
COc1ccc(-c2c(C)nc3c(-c4ccsc4)cnn3c2N)cc1 | inactive
CN(C)c1ccc(CSc2ccccc2)cc1 | inactive
Cc1ccc(S(=O)(=O)Nc2cccc(-c3ccc(N4CCCCCC4)nn3)c2)cc1 | inactive
